Here are results for 6 compounds from PubChem BioAssay.

“And” between values parts separate entries of the source, which are not always exact repeats. Identical values can stand only once. The source made the active and inactive calls.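 Rule for the calls, unless noted: active = z-score of at least 1.8 in each of two replicates, scored against plate mean and spread of sample wells; inactive = the rest.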

The target in assay [1] is NAD(+) hydrolase SARM1 (Homo sapiens) (UniProt Q6SZW1). Put plainly: blocking NAD cleavage by SARM1 SAM-TIR – cell lysate, NAD-Glo luminescence (AID 1508614;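 active = compound whose remaining NAD level is above about 45 nM, limit read from the data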;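 note: higher remaining NAD means stronger inhibition of SARM1 NADase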). As to conditions: SAM-TIR HEK293T lysate NADase, at 1 µM, stronger effect = higher value.
NAD(+) hydrolase SARM1 (Homo sapiens), sequence (Q6SZW1 whole entry, looked up): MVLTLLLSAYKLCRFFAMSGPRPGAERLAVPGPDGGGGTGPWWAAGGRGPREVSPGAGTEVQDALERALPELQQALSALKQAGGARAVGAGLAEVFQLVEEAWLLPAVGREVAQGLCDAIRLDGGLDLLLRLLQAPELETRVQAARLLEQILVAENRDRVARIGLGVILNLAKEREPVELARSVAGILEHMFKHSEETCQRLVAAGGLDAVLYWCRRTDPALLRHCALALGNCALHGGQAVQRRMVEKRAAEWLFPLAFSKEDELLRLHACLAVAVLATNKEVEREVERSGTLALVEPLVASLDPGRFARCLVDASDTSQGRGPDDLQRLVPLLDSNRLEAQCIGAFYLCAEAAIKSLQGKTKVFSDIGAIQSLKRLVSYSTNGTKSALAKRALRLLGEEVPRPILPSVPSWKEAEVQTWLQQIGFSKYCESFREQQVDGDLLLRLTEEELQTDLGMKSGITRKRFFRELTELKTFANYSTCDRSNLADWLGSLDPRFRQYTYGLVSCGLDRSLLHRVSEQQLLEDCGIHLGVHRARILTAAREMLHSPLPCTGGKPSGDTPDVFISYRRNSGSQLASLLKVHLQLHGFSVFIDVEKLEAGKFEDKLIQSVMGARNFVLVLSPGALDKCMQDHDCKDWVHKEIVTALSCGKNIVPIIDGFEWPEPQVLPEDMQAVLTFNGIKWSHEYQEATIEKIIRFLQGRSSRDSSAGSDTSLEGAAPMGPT
Assay [2] can be described thus: galactose survival enhancers in mitochondrial complex I cybrids – cell-based, galactose medium, ATP luminescence, primary screen (AID 1645843).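 Note: positive z means more ATP and so rescue of galactose-driven cybrid death.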 The note with it: complex I mutant cybrid cells, 72 h, stronger effect = higher value.
The next assay concerns F380Y. Put plainly: BK channel mutant inhibitors and activators – cell-based, U2OS BacMam, thallium flux, beta subunits, selectivity assay, profiling panel (AID 1259406;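 active = thallium flux through the channel raised or lowered by more than 3 SD from vehicle-only wells, actives on both sides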;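 note: initial slope of Thallos dye fluorescence rise after thallium is added; log ratio against the mean of 0.3% DMSO vehicle wells on the same plate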). The note with it: U2OS BacMam BK variants, at 30 µM.
The subject of the next assay is F380Y/beta1. The description is as above. As to conditions: U2OS BacMam BK variants, at 30 µM.
The target in assay [3] is Mitogen-activated protein kinase 7 (Homo sapiens) (UniProt Q13164). Put plainly: Gal4-ERK5 driven luciferase induction – cell-based, HTS, primary screen (AID 1508626;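 active = luciferase signal above three times the same-plate solvent-only control wells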;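 note: luciferase driven by Gal4-ERK5 fusion binding five Gal4 sites before minimal TATA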). The note with it: HeLa Gal4-ERK5 transactivation, 18 h, at 5 µM, stronger effect = higher value.
Mitogen-activated protein kinase 7 (Homo sapiens), sequence (Q13164 whole entry, looked up, the tested form may be a part): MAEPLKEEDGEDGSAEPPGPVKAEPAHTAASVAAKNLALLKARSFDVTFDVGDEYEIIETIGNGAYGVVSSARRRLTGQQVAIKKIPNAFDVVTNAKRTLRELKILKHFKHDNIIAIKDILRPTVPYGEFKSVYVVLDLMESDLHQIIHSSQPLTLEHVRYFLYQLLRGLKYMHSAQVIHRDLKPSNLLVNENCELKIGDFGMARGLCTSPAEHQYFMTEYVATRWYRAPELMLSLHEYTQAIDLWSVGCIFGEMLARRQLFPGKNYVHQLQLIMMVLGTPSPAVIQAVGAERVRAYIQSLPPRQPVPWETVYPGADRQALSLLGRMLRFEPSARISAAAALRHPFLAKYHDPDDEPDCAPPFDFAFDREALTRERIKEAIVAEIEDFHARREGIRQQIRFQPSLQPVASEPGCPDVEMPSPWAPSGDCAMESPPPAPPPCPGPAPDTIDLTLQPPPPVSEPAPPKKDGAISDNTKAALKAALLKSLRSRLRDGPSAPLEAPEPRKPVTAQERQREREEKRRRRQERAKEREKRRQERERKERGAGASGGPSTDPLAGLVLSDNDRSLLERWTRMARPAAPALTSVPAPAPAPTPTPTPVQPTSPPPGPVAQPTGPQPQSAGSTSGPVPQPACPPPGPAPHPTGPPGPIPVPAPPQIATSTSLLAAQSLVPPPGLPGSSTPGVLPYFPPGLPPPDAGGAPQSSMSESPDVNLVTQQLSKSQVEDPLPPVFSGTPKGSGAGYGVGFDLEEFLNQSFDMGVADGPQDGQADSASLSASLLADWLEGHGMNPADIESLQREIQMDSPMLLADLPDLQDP
Assay [4] is described as follows: growth inhibition, single agent or in combination, cell-based, chromothripsis tumors, cisplatin or BGB combos (AID 1671449; in the data active = inhibition above about 80%;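 note: cells exposed for 96 hours; 0% = vehicle DMSO and 100% = killing by high DMSO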). The note with it: LFS_MB_P medulloblastoma cells.
Assay [5] in a line: growth inhibition, single agent and combos, cell-based, chromothripsis tumors, cisplatin or BGB combos (AID 1671450; in the data active = inhibition above about 80%;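 note: cells exposed to compound for four days; 0% = vehicle DMSO and 100% = cell killing by high DMSO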). The note with it: HDN33 neuroblastoma cells, stronger effect = higher value.
A short description of assay [6]: growth inhibition, single agents and combos, ICB984, cell-based, cisplatin or BGB combos, synergistic combos for chromothripsis tumors (AID 1671451; call rule not given here;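 note: cells exposed for 96 hours before readout; 0% = vehicle DMSO and 100% = killing by high DMSO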). As to conditions: ICB984 medulloblastoma cells, drug combinations, stronger effect = higher value.
Assay [7] is described as follows: growth inhibition, single agents and combos, LFS_MB_1R, cell-based, cisplatin or BGB combos, synergistic combos for chromothripsis tumors (AID 1671452; in the data active = inhibition above about 80%;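 note: cells exposed for 96 hours before readout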). As to conditions: LFS_MB_1R medulloblastoma cells, stronger effect = higher value.
A short description of assay [8]: growth inhibition, single agents and combos, HTB85, cell-based, BGB or cisplatin IC20 combos, synergistic combos for chromothripsis tumors (AID 1671453; in the data active = inhibition above about 80%;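 note: cells exposed for 96 hours before readout; 0% = vehicle DMSO and 100% = high DMSO killing control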). The note with it: HTB85 osteosarcoma cells, drug combinations, stronger effect = higher value.
Assay [9] can be described thus: growth inhibition, single agents and combos, CRL2098, cell-based, BGB or cisplatin IC20 combos, synergistic combos for chromothripsis tumors (AID 1671454; in the data active = inhibition above about 80%;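 note: cells exposed for 96 h before readout; 0% = vehicle DMSO and 100% = killing by high DMSO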). The note with it: CRL2098 osteosarcoma cells, drug combinations, stronger effect = higher value.
Assay [10] is described as follows: growth inhibition, single agents and combos, HD-MB03, cell-based, BGB or cisplatin IC20 combos, synergistic combos for chromothripsis tumors (AID 1671455; in the data active = inhibition above about 83%;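 note: 0% = vehicle DMSO and 100% = high DMSO as cytotoxic control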). As to conditions: HD-MB03 medulloblastoma cells, stronger effect = higher value.
Assay [11] is described as follows: growth inhibition, single agents and combos, UWB1.289, cell-based, BGB or cisplatin combos, synergistic combos for chromothripsis tumors (AID 1671456; in the data active = inhibition above about 80%;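 note: cells exposed to compound for four days; 0% = vehicle DMSO and 100% = killing by high DMSO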). The note with it: UWB1.289 ovarian carcinoma cells, stronger effect = higher value.
Assay [12] in a line: growth inhibition, single agents and combos, LFS_MB_2R, cell-based, cisplatin combos, synergistic combos for chromothripsis tumors (AID 1671457; in the data active = inhibition above about 80%;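 note: cells exposed to compound for four days before readout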). The note with it: LFS_MB_2R medulloblastoma cells, stronger effect = higher value.
A short description of assay [13]: growth inhibition, MDA-MB-436, cell-based, BGB or cisplatin combos, synergistic combos for chromothripsis tumors (AID 1671458; call rule not given here;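 note: cells exposed for 96 hours; 0% = vehicle DMSO and 100% = killing by high DMSO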). As to conditions: MDA-MB-436 breast carcinoma growth inhibition, drug combinations, stronger effect = higher value.
Assay [14] is described as follows: UWB1.289_BRCA1 ovarian cancer growth, cell-based, BGB or cisplatin combinations (AID 1671459; in the data active = inhibition above about 80%). As to conditions: UWB1.289 BRCA1 ovarian carcinoma, drug combinations, stronger effect = higher value.
Assay [15] is described as follows: drug combination toxicity in non-malignant astrocytes – cell-based, BGB or cisplatin IC20 combos, cytotoxicity control for chromothriptic childhood tumor combination screen (AID 1671460; in the data active = inhibition above about 80%;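 note: cells exposed to compounds for 96 hours before viability readout; 0% = vehicle and 100% = killing control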). As to conditions: Human astrocytes, viability inhibition, drug combinations, at 0.5 µM, stronger effect = higher value.
Assay [16] is described as follows: BT084 cell growth, single and combined drugs, ICGC_MB145, cisplatin and BGB IC40 combos (AID 1671461; in the data active = inhibition above about 80%;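 note: cells exposed to drugs for 96 hours; 0% = vehicle DMSO and 100% = high DMSO full killing control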). The note with it: BT084 medulloblastoma cells, drug combinations, stronger effect = higher value.
A short description of assay [17]: RCMB18 cell growth, single agent and combined, cisplatin and BGB IC40 combos (AID 1671462; in the data active = inhibition above about 80%;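 note: cells exposed to compound for four days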). The note with it: RCMB18 medulloblastoma cells, stronger effect = higher value.
Assay [18] is described as follows: CRL1545 cell growth, single agent and combined, cisplatin and BGB IC20 combos (AID 1671464; in the data active = inhibition above about 80%;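 note: cells exposed to compound for 96 hours before readout; 0% = vehicle DMSO and 100% = high DMSO killing control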). As to conditions: CRL1545 osteosarcoma cells, stronger effect = higher value.
Where [19] appears, read: measured here: combination with BGB IC40, at 0.05 µM.
[20] abbreviates: measured here: with BGB IC20 combination, at 0.5 µM.
Setting [21] is: measured here: with cisplatin IC20 combination, at 0.5 µM.
[22] abbreviates: measured here: combination with cisplatin, at 0.5 µM.
The mark [23] stands for this setting: measured here: combination with cisplatin, at 5 µM.

Regarding `CCN1CCCC1CNC(=O)c1cc(S(=O)(=O)CC)c(N)cc1OC` (centres undefined), in assay [1], the remaining NAD is 10 nM (inactive). The z-score in assay [2] is 0.105 (inactive) and 0.58 (inactive) and -0.055 (inactive). Besides, the results for the log fold change Tl+ flux with F380Y and with F380Y/beta1 were 0.00396 (inactive) and 0.016 (inactive), respectively.

In the case of `CNS(=O)(=O)Cc1ccc2[nH]cc(CCN(C)C)c2c1`, the remaining NAD in [1] is 10 nM (inactive). Moreover, in assay [2], the z-score was 0.385 (inactive) and 0.365 (inactive) and 0.755 (inactive). Besides, the log fold change Tl+ flux with F380Y was 0.0165 (inactive); in the assay with F380Y/beta1 it was -0.000461 (inactive).

For `CCN1CCN(c2cc3c(cc2F)c(=O)c(C(=O)O)cn3C2CC2)CC1`, in assay [1], the remaining NAD is 10 nM (inactive). For the same compound, the luciferase signal in assay [3] is 144 AU (inactive). Besides, the z-score in assay [2] was -0.045 (inactive) and 0.1 (inactive). In addition, the inhibition – broadly, the relative decrease from the control value, in per cent – in assay [4] (at 0.5 µM, stronger effect = higher value) is -14.6% (inactive); in assay [4] (measured here: combination with BGB IC20, at 0.005 µM), -15.1%; in assay [4] (measured here: combination with BGB IC40, at 0.005 µM) it was -16%; in [4] (setting [19]), -15.4%; in assay [4] (measured here: combination with cisplatin, at 0.5 µM, stronger effect = higher value), -35.9%; in assay [4] (measured here: combination with cisplatin, at 5 µM, stronger effect = higher value) it was -7.57%. In addition, the inhibition in assay [5] (BGB combo, at 5 µM) is -5.32%; in assay [5] (at 0.5 µM), -11.2% (inactive); in [5] (cisplatin combo, at 5 µM), 14%; in assay [5] (setting [20]), -32.1%; in assay [5] (setting [21]) it was 1.88%; in [5] (single agent, at 5 µM) it was -10.9%. Further, the inhibition was -8.19% in [6] (BGB IC20 combo, at 0.005 µM); -15.5% in [6] (BGB IC40 combo, at 0.005 µM); -15.7% in assay [6] (BGB IC40 combo, at 0.05 µM); -30.1% (inactive) in [6] (at 0.5 µM); -18.9% in assay [6] (cisplatin combo, at 0.05 µM); -33.6% in [6] (cisplatin combo, at 0.5 µM). Besides, the inhibition in [6] (cisplatin combo, at 5 µM) was 5.13%; in assay [6] (measured here: 5 uM single agent, at 5 µM) it was -24%; in [7] (at 0.5 µM), -17.4% (inactive); in assay [7] (setting [19]), -29.3%; in [7] (setting [22]), -5.5%; in assay [7] (setting [23]) it was -5.5%. In addition, the inhibition in assay [8] (at 0.5 µM) is 4.78% (inactive); in assay [8] (measured here: with BGB IC20, at 0.5 µM), -19%; in assay [8] (measured here: with BGB IC20, at 5 µM), -4.03%; in [8] (measured here: with cisplatin IC20, at 0.5 µM), 19.5%; in assay [8] (measured here: with cisplatin IC20, at 5 µM) it was -34%; in assay [8] (single agent, at 5 µM), -31.7%. Also, the inhibition in [9] (at 0.5 µM) is -28.3% (inactive); in assay [9] (measured here: combination with BGB at IC20, at 0.5 µM), -35.5%; in [9] (measured here: combination with cisplatin at IC20, at 0.5 µM), -26.8%; in [10] (at 0.5 µM), -4.62% (inactive); in assay [10] (measured here: combo with BGB at IC20, at 0.5 µM) it was -3.92%; in [10] (measured here: combo with cisplatin at IC20, at 0.5 µM) it was -4.26%. Moreover, the inhibition is -2.08% (inactive) in assay [11] (at 0.5 µM); -31.5% in assay [11] (measured here: inhibition with BGB combination, at 0.05 µM); -8.73% in [11] (measured here: inhibition with cisplatin combination, at 0.05 µM); -19.4% (inactive) in assay [12] (at 0.5 µM); -28.5% in [12] (setting [22]); -100% in [12] (setting [23]). Besides, the inhibition in assay [13] (at 0.5 µM) was -32.9% (inactive); in assay [13] (measured here: BGB combination, at 0.5 µM) it was -15.3%; in [13] (measured here: BGB combination, at 5 µM), -31.3%; in assay [13] (measured here: cisplatin combination, at 0.5 µM), -56.8%; in [13] (measured here: cisplatin combination, at 5 µM) it was -40.4%; in assay [14] (BGB combination, concentration series, at 5 µM), -7.62%. For the same compound, the inhibition is -4.92% (inactive) in assay [14] (at 0.5 µM); -6.59% in [14] (cisplatin combination, concentration series, at 5 µM); -1.67% (inactive) in assay [15]; -3.12% in assay [15] (measured here: combo with BGB IC20); -14.1% in [15] (measured here: combo with cisplatin IC20); -38.8% (inactive) in assay [16] (at 0.5 µM). Also, the inhibition in [16] (cisplatin combination, at 0.5 µM) was -21.3%; in [16] (cisplatin combination, at 5 µM), -23.4%; in [16] (measured here: BGB IC40 combination 0.05 uM, at 0.05 µM), -13.2%; in [16] (single agent, at 5 µM) it was -37.9%; in assay [17] (at 0.5 µM), -17.8% (inactive); in assay [17] (cisplatin combo, at 5 µM), -22.9%. In addition, the inhibition was -24.4% in assay [17] (measured here: BGB IC40 combination, at 0.05 µM); -16% in assay [17] (setting [22]); -19.4% in [17] (single agent, at 5 µM); 13.5% (inactive) in assay [18] (at 0.5 µM); 6.58% in assay [18] (setting [20]); 15.1% in [18] (setting [21]). Also, the inhibition in [18] (single agent, at 0.05 µM) was -0.132%; in assay [18] (single agent, at 5 µM) it was 12.7%. Besides, the log fold change Tl+ flux was -0.0402 (inactive) in the assay on F380Y and 0.00744 (inactive) in the assay with F380Y/beta1.

As to `Nc1nc(N)nc(-c2cc(Cl)ccc2Cl)n1`, in [1], the remaining NAD is 10 nM (inactive). Besides, the z-score in [2] is 0.88 (inactive) and -0.09 (inactive) and 0.54 (inactive). Also, the log fold change Tl+ flux in the assay with F380Y is 0.00819 (inactive); in the assay with F380Y/beta1, 0.00785 (inactive).

Consider `O=C(NCCO[N+](=O)[O-])c1cccnc1`, for which the remaining NAD in [1] is 10 nM (inactive). Besides, the z-score in [2] is 0.795 (inactive) and 0.02 (inactive) and 0.605 (inactive). Besides, the log fold change Tl+ flux was 0.0612 (inactive) in the assay with F380Y and 0.00537 (inactive) in the assay on F380Y/beta1.

Take `Cc1cnc(NC(=O)C2=C(O)c3ccccc3S(=O)(=O)N2C)s1`: the remaining NAD in assay [1] is 10 nM (inactive). Besides, the luciferase signal in assay [3] was 52 AU (inactive). Also, the z-score in [2] is 1.35 (inactive) and 0.585 (inactive) and 0.515 (inactive). In addition, the log fold change Tl+ flux in the assay with F380Y is -0.00196 (inactive); with F380Y/beta1, -0.0291 (inactive).
